Our source for the growth inhibition values is PubChem BioAssay (NCI).

SMILES strings stand for the structures. Compounds without any hit were thinned out: in the full panel of roughly 79,000, 15% have a hit. A number with no mark means an inactive call. Activity calls are given as the source filed them. No stated cut-off is given here; in the data, active means growth inhibition above about 70%; inactive means the rest. Where a SMILES comes first, the peptide text is derived from it. [ ]: non-standard residue; d: D form. The star is where a group is joined. ξ: configuration not given here. ξF = NC(Cc1ccccc1)C(=O)O; Cbz = O=C(OCc1ccccc1)*; Sar = CNCC(=O)O

Assay [1] can be described thus: NCI Yeast Anticancer Drug Screen. Data for the rad50 strain (AID 155).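 Further: 0% = growth of vehicle-only cultures of the same strain.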 The conditions noted are these: S. cerevisiae rad50 strain growth inhibition; at 50.0 µM; stronger effect = higher value. In outline: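 Cells are treated with compound, grown, and their growth is then scored against vehicle-only cultures of the same repair-deficient yeast strain.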
The nature of assay [2]: NCI Yeast Anticancer Drug Screen. Data for the mec2-1 strain (AID 157). The conditions noted are these: S. cerevisiae mec2-1 strain, at 50.0 µM, stronger effect = higher value. In outline:
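Mutant yeast (mec2-1) grown with compound; growth inhibition relative to vehicle control reported.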

Assay [3] can be described thus: NCI Yeast Anticancer Drug Screen. Data for the sgs1 mgt1 strain (AID 161).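 Further: 0% = growth of cultures given vehicle only.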 The conditions noted are these: S. cerevisiae sgs1 mgt1 strain, at 50.0 µM, stronger effect = higher value. In outline: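 Growth of a repair-deficient yeast mutant was monitored after compound treatment and expressed as inhibition relative to vehicle-treated cultures.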
The nature of assay [4]: NCI Yeast Anticancer Drug Screen. Data for the cln2 rad14 strain (AID 165).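 Further: 0% = growth equal to vehicle treated cultures.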 The conditions noted are these: S. cerevisiae cln2 rad14 strain, at 50.0 µM, stronger effect = higher value. In outline: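 Readout is yeast growth inhibition versus vehicle-treated controls, using a strain with cln2 and rad14 alterations exposed to compound.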
Assay [5] can be described thus: NCI Yeast Anticancer Drug Screen. Data for the bub3 strain (AID 167). To be noted: S. cerevisiae bub3 mutant strain, at 50.0 µM, stronger effect = higher value. In outline:
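Part of a panel of yeast mutants defective in DNA damage repair or cell cycle regulation. Each strain is grown with compound, and inhibition is calculated relative to solvent-treated cultures.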

Assay [6] is described as follows: NCI Yeast Anticancer Drug Screen. Data for the mlh1 rad18 strain (AID 175). The conditions noted are these: S. cerevisiae mlh1 rad18 strain growth inhibition; at 50.0 µM; stronger effect = higher value. In outline:
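Genetically defined yeast (DNA repair-deficient) exposed to compounds; growth inhibition determined relative to vehicle.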

`CCOC(=O)C1C(=O)CC(O)(c2ccccc2)C(C(=O)OCC)C1c1ccc(OC)cc1` (stereo not drawn): the growth inhibition in assay [1] is -17.9%; in assay [2], -13.2%; in assay [3], -6.65%; in assay [4], -31.1%; in assay [5], 6.95%; in assay [6] it was -3.7%.

On to `O=c1nc(-c2ccco2)sc(=O)[nH]1`, for which the growth inhibition is -0.05% in assay [1]; -5.6% in assay [2]; -8.35% in assay [3]; 13.2% in assay [4]; -5.85% in assay [5]; -3.4% in assay [6].

In the case of `CCOC(=O)C1=NC(c2ccccc2)N(c2ccccc2)C1c1ccccc1` (stereo not drawn), the growth inhibition in assay [1] is -9%; in assay [2], -8.5%; in assay [3] it was 17.9%; in assay [4], -0.75%; in assay [5] it was 10.3%; in assay [6], 8.3%.

As to `CN(CC(=O)NC(Cc1ccccc1)C(=O)O)C(=O)OCc1ccccc1` (stereo not drawn) (Cbz-[Sar]-[ξF]-OH), the growth inhibition is -16.9% in assay [1]; -7.95% in assay [2]; -1.2% in assay [3]; -6.2% in assay [4]; -16.1% in assay [5]; -10.6% in assay [6].

With `Cc1ccc(S(=O)(=O)N(c2c(F)cc(C#N)cc2F)S(=O)(=O)c2ccc(C)cc2)cc1`, the growth inhibition was 51.7% in assay [1]; 6.35% in assay [2]; 32.8% in assay [3]; 30.1% in assay [4]; 2.6% in assay [5]; 31.6% in assay [6].

On to `COc1cc(C2OC[C@@H]3C(=O)OC[C@H]23)cc(O)c1OC` (stereo partly drawn), for which the growth inhibition in assay [1] is 3.35%; in assay [2] it was -1.6%; in assay [3] it was -33.1%; in assay [4], -13.3%; in assay [5], -38.8%; in assay [6], -23.7%.

Regarding `O=C(c1cccs1)c1cccs1`, the growth inhibition in assay [1] is -6.4%; in assay [2], -12.9%; in assay [3] it was -17.6%; in assay [4], -67%; in assay [5], 8.3%; in assay [6], -8.45%.

Regarding `CC(=O)Cc1ccc(Cl)cc1[N+](=O)[O-]`, the growth inhibition was -14.8% in assay [1]; 5.95% in assay [2]; -8.5% in assay [3]; -24.3% in assay [4]; -9.7% in assay [5]; 1.9% in assay [6].

Turning to `Nc1nc(N)nc(CCCCc2nc(N)nc(N)n2)n1`, the growth inhibition in assay [1] is -28.1%; in assay [2] it was -16%; in assay [3] it was -14.3%; in assay [4], -15.7%; in assay [5], -59.5%; in assay [6], -21.5%.

In the case of `CC(=O)CC(=O)C(C)C.[Cu+2]`, the growth inhibition was -7.6% in assay [1]; -15.9% in assay [2]; -17.1% in assay [3]; -17.9% in assay [4]; -21.5% in assay [5]; -17.4% in assay [6].

Consider `CCNCC(OC)C(COC)OC(=O)c1ccc([N+](=O)[O-])cc1` (stereo not drawn), for which the growth inhibition was 15.1% in assay [1]; -11.6% in assay [2]; -7.65% in assay [3]; -32.9% in assay [4]; 20.4% in assay [5]; 7.25% in assay [6].

For the molecule `Nc1ccc(F)cc1C(F)(F)F`, the growth inhibition was 6.65% in assay [1]; -45% in assay [2]; -4.55% in assay [3]; -7.75% in assay [4]; -8.05% in assay [5]; 23% in assay [6].

In the case of `Cn1c(=O)c2nc3c(=O)n(C)c(=O)n(CC(N)=O)c3nc2n(C)c1=O`, the growth inhibition in assay [1] was 28.2%; in assay [2] it was -5.65%; in assay [3], 14.9%; in assay [4], 26.2%; in assay [5] it was 12.1%; in assay [6], 21.4%.

Turning to `O=C=Nc1ccc(Cc2ccc(N=C=O)cc2)cc1`, the growth inhibition in assay [1] is -13.7%; in assay [2], 6.7%; in assay [3], -7.45%; in assay [4], -15.2%; in assay [5], -23.9%; in assay [6], -36.5%.

As for `CN1CNc2nc(N)n(C)c(=O)c2C1`, the growth inhibition is 11.2% in assay [1]; -4.7% in assay [2]; 11.4% in assay [3]; 11.8% in assay [4]; -6.5% in assay [5]; 8.2% in assay [6].

`CCCC/C(CC)=N\N=C(/CC)CCCC`: the growth inhibition in assay [1] is 7.3%; in assay [2], 7.2%; in assay [3] it was 17.9%; in assay [4] it was -28.2%; in assay [5], 3.15%; in assay [6], 17.5%.

Consider `O=C(O)CS(=O)(=O)CC(=O)O`, for which the growth inhibition was -10.3% in assay [1]; -11.4% in assay [2]; -10.2% in assay [3]; -6.65% in assay [4]; -23.4% in assay [5]; -12.1% in assay [6].

For `CO/N=C\c1cc[n+](C)cc1`, the growth inhibition was 11.7% in assay [1]; 24.6% in assay [2]; 18.9% in assay [3]; 30.7% in assay [4]; 55% in assay [5]; 19.2% in assay [6].

With `NC(=Nc1ccccc1)c1ccc(Cl)cc1`, the growth inhibition is 66.2% in assay [1]; 96.5% (active) in assay [2]; 45.4% in assay [3]; 97.2% (active) in assay [4]; 98.6% (active) in assay [5]; 87.7% (active) in assay [6].

For the molecule `CCc1ccc2c(c1)C(=O)c1c(c(-c3ccccc3)c3ccccc3c1-c1ccccc1)C2=O`, the growth inhibition in assay [1] was -5.95%; in assay [2] it was -4.5%; in assay [3] it was -6.4%; in assay [4], -18.1%; in assay [5] it was 13.8%; in assay [6] it was 8.65%.

Consider `O=C(O)c1cc2cc(O)ccc2[nH]1`, for which the growth inhibition in assay [1] is 2.6%; in assay [2] it was 3.6%; in assay [3] it was 20.9%; in assay [4] it was 3%; in assay [5] it was 10.4%; in assay [6], -5.25%.

Regarding `CSc1ccccc1C(C)(C)O`, the growth inhibition in assay [1] was 24.6%; in assay [2], -2.55%; in assay [3] it was 3.35%; in assay [4], -29.8%; in assay [5], -1.4%; in assay [6] it was 26.4%.

In the case of `O=[N+]([O-])c1ccccc1S(=O)(=O)c1ccccc1[N+](=O)[O-]`, the growth inhibition in assay [1] was -26.4%; in assay [2], -9.45%; in assay [3], -14.1%; in assay [4] it was -10%; in assay [5], -1.5%; in assay [6], -21%.

Turning to `CN(/N=C\c1ccc([N+](=O)[O-])cc1)C(=O)c1ccccc1`, the growth inhibition was -6.85% in assay [1]; -4.15% in assay [2]; 14.6% in assay [3]; -33.6% in assay [4]; 19.4% in assay [5]; -7.35% in assay [6].

Regarding `O=C1C(=O)C([n+]2cccc3ccccc32)=C([O-])C2=C1C1c3ccccc3C2c2ccccc21`, the growth inhibition in assay [1] was 98.8% (active); in assay [2], 98.4% (active); in assay [3], 98.9% (active); in assay [4], 98.8% (active); in assay [5], 91% (active); in assay [6], 98.6% (active).

Consider `O=c1[nH]c(=O)n(C2CC(O)C(CO)O2)cc1OCC1CCCCC1` (stereo not drawn), for which the growth inhibition in assay [1] was -33.9%; in assay [2] it was -4.8%; in assay [3], -13.3%; in assay [4] it was 1.85%; in assay [5], -14.4%; in assay [6], -19.9%.

Turning to `COc1ccc(Cc2ccc3c(c2)OCO3)cc1C`, the growth inhibition in assay [1] is -12.1%; in assay [2], -14.2%; in assay [3] it was 9.7%; in assay [4] it was -9.55%; in assay [5], 6.45%; in assay [6], -3.95%.

`CNC(=O)N(C)C(=O)c1ccncc1C(=O)N(C(=O)NC1CCCCC1)C1CCCCC1`: the growth inhibition in assay [1] is 32.6%; in assay [2], 2.2%; in assay [3], 7.15%; in assay [4], 20.8%; in assay [5], -3.95%; in assay [6], 1.65%.

`Brc1ccc(C2CC(c3cccc4ccccc34)=Nc3ccccc3S2)cc1` (stereo not drawn): the growth inhibition was -14.1% in assay [1]; -2.45% in assay [2]; -10.9% in assay [3]; -29.2% in assay [4]; 8.7% in assay [5]; 18.1% in assay [6].

Consider `O=c1[nH]c(=O)n(C2CC(O)C(CO)O2)cc1/C=C/Br` (stereo not drawn), for which the growth inhibition in assay [1] was -17.9%; in assay [2], -9.25%; in assay [3] it was -8.95%; in assay [4], -5.4%; in assay [5] it was 7.35%; in assay [6] it was -18.1%.

With `O=C1NC2CCC(NC(=O)N1c1ccccc1)C1=C2C1`, the growth inhibition in assay [1] is -28.6%; in assay [2], -8.85%; in assay [3], -5.7%; in assay [4] it was -0.8%; in assay [5], -3.4%; in assay [6], -32.1%.

For the molecule `C=CCn1ccc(=O)nc1SCc1ccccc1`, the growth inhibition in assay [1] was 5.45%; in assay [2] it was -4.8%; in assay [3], 0.4%; in assay [4], -33.5%; in assay [5] it was 3.35%; in assay [6], 0.05%.

As to `COC(=O)c1ccc(C(=O)OC)c2nc3cc(Cl)ccc3nc12`, the growth inhibition is -7.05% in assay [1]; -10.2% in assay [2]; -35.5% in assay [3]; -29.2% in assay [4]; -10.6% in assay [5]; -40.1% in assay [6].

Take `CCOC(=O)c1nc2c(Cl)c3ncccc3cc2[nH]c1=O`: the growth inhibition in assay [1] was 20.6%; in assay [2], 11.1%; in assay [3], 20.8%; in assay [4], -9.7%; in assay [5], 16.1%; in assay [6], 20.4%.

As for `Nc1ccc(S(=O)(=O)CCO)cc1`, the growth inhibition is 1.1% in assay [1]; -7.5% in assay [2]; 4.65% in assay [3]; 4.45% in assay [4]; -5.6% in assay [5]; 3.6% in assay [6].

For the molecule `O=C(Cc1ccccc1)N/N=C(\C1=Nc2ccc([N+](=O)[O-])cc2NC1O)C(O)c1ccc([N+](=O)[O-])cc1` (stereo not drawn), the growth inhibition in assay [1] was 10%; in assay [2], 9.6%; in assay [3], 1.7%; in assay [4], 18.2%; in assay [5] it was 20.6%; in assay [6], 18.2%.

As to `c1ccc2c(-c3ccncc3)c3ccccc3cc2c1`, the growth inhibition in assay [1] is 20.8%; in assay [2] it was 2.6%; in assay [3], 9.45%; in assay [4], 0.45%; in assay [5], 6.5%; in assay [6], 20.3%.

`CC(C)(C)c1ccc(-c2nc3ccc([N+](=O)[O-])cc3c(=O)o2)cc1`: the growth inhibition in assay [1] was 12.1%; in assay [2], 15.8%; in assay [3], 35%; in assay [4], -13.1%; in assay [5], 16.1%; in assay [6] it was 33.5%.
